In the supplement of paper PMC10849652:
About 8,800 targets were measured; listed, in parts, are those with a hit and a random draw of the rest. About 0.5% of all pairs of compound and target were hits. Unmarked numbers belong to inactive results.

Experiments:
Experiment in all cases: log2 fold change, soluble protein after heating vs DMSO (PISA); higher = thermal stabilisation; K562 lysate, 10 uM; active = over 0.2 and 3.5 SD of the protein, either way, in both replicates (recomputed)
erlotinib = compound: C#Cc1cccc(Nc2ncnc3cc(OCCOC)c(OCCOC)cc23)c1 [erlotinib]
Procedure, shortened: (§1)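 The values are log-two fold changes in thermal stability compared with solvent controls and come from duplicates. They were obtained by TMTpro 16plex LC-MS/MS, with channel sums equalised, on the supernatant after 21,000xg for 90 min. That supernatant came from crude K562 extract at 1 mg/mL protein treated with 10 μM compound for 30 min, heated for 3 min across 48°C-58°C, pooled and brought to 0.5% NP-40 at 4°C.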

[1] = compound: C/C(=N\NC(=O)C1=CC(=CC=C1)S(=O)(=O)N2CCOCC2)/C3=C(C=CC(=C3)Cl)O
Procedure, shortened: as §1

[2] = compound: C1=CC(=CC=C1C2=NC3=C(N2)C=C(C=C3)C(=O)N)OC4=CC=C(C=C4)Cl
Procedure, shortened: as §1

[3] = compound: C1=CC2=C(C=CC(=C2)/C=C\3/C(=O)NC(=NCC4=CC=CS4)S3)N=C1
Procedure, shortened: as §1

[4] = compound: C1=CC2=NC=CN=C2C=C1/C=C/3\C(=O)NC(=O)S3
Procedure, shortened: as §1

[5] = compound: C1=CC=C(C=C1)C2=NC(=C(N2)C3=CC=NC=C3)C4=CC(=C(C=C4)Cl)O
Procedure, shortened: as §1

[6] = compound: C1=CC=C2C(=C1)C3=NNC4=CC=CC(=C43)C2=O
Procedure, shortened: as §1

[7] = compound: C1CCN(C1)C(=O)NC2=CC=CC(=C2)NC3=NC=C(C(=N3)NCCC4=CN=CN4)Br
Procedure, shortened: as §1

[8] = compound: C1CN(CCC1(CC2=CC=C(C=C2)Cl)N)C3=NC=NC4=C3C=CN4
Procedure, shortened: as §1

IRAK-1-4 Inhibitor I = compound: C1COCCN1CCN2C3=CC=CC=C3N=C2NC(=O)C4=CC(=CC=C4)[N+](=O)[O-] [IRAK-1-4 Inhibitor I]
Procedure, shortened: as §1

Chain of UniProt O43913 (O43913 whole entry, looked up): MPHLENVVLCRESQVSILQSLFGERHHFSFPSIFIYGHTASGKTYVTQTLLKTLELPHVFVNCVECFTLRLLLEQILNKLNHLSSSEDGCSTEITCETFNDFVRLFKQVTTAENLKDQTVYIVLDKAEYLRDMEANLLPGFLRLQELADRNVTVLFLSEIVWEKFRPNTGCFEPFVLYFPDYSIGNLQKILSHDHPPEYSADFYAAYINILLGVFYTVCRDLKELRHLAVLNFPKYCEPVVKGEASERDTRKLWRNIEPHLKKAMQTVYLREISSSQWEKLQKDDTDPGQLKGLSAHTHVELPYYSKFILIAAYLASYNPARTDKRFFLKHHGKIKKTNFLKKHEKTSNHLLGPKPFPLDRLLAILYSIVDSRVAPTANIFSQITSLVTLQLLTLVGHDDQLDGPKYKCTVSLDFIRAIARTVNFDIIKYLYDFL
Chain of UniProt Q92621 (Q92621 whole entry, looked up): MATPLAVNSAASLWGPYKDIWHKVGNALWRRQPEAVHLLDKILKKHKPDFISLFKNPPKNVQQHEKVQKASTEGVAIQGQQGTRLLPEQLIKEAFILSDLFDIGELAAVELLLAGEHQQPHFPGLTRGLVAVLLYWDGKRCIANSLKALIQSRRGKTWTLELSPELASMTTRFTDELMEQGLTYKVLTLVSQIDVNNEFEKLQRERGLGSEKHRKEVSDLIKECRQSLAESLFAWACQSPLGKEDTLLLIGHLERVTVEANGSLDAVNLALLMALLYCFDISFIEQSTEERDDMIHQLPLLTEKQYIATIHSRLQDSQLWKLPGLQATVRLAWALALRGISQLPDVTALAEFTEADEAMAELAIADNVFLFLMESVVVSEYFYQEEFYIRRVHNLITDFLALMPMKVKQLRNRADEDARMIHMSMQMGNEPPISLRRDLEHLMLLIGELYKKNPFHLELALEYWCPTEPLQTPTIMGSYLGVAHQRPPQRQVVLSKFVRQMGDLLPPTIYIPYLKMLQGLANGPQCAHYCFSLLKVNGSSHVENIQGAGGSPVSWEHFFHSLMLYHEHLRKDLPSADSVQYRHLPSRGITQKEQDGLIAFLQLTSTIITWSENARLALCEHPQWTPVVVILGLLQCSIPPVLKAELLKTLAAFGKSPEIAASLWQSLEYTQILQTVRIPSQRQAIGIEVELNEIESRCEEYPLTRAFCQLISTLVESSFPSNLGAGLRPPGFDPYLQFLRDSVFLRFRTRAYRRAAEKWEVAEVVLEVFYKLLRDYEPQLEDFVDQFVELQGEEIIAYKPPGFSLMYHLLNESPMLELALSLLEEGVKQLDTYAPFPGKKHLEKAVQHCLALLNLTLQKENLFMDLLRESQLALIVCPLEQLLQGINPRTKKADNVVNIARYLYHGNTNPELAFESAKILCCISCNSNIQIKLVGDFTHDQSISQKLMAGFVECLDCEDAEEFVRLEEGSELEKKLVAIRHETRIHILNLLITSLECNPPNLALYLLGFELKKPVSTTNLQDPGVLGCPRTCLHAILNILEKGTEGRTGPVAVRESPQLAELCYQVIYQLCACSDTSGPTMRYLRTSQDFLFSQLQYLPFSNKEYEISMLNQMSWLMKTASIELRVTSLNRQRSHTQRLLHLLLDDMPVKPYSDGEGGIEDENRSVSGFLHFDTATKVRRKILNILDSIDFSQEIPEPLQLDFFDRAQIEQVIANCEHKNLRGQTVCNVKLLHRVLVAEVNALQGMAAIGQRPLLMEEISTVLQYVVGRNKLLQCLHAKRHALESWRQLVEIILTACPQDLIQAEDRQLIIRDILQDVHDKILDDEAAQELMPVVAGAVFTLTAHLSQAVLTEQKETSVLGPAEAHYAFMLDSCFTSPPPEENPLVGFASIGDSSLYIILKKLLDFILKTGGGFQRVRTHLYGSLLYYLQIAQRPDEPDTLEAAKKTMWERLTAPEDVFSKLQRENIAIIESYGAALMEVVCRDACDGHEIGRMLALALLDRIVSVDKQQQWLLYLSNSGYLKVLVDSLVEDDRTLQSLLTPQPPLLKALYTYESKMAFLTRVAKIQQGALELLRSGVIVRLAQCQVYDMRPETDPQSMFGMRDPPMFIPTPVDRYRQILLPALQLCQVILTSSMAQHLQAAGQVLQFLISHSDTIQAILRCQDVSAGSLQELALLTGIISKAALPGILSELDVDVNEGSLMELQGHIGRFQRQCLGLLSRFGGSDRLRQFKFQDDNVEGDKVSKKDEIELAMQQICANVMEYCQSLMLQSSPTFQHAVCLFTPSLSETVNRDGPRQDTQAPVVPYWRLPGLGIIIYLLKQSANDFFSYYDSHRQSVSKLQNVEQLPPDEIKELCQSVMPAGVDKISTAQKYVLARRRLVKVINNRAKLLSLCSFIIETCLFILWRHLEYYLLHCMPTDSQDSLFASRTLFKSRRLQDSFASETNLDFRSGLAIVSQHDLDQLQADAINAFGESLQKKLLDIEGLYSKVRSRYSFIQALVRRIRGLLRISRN
Chain of UniProt P52948 (P52948 whole entry, looked up): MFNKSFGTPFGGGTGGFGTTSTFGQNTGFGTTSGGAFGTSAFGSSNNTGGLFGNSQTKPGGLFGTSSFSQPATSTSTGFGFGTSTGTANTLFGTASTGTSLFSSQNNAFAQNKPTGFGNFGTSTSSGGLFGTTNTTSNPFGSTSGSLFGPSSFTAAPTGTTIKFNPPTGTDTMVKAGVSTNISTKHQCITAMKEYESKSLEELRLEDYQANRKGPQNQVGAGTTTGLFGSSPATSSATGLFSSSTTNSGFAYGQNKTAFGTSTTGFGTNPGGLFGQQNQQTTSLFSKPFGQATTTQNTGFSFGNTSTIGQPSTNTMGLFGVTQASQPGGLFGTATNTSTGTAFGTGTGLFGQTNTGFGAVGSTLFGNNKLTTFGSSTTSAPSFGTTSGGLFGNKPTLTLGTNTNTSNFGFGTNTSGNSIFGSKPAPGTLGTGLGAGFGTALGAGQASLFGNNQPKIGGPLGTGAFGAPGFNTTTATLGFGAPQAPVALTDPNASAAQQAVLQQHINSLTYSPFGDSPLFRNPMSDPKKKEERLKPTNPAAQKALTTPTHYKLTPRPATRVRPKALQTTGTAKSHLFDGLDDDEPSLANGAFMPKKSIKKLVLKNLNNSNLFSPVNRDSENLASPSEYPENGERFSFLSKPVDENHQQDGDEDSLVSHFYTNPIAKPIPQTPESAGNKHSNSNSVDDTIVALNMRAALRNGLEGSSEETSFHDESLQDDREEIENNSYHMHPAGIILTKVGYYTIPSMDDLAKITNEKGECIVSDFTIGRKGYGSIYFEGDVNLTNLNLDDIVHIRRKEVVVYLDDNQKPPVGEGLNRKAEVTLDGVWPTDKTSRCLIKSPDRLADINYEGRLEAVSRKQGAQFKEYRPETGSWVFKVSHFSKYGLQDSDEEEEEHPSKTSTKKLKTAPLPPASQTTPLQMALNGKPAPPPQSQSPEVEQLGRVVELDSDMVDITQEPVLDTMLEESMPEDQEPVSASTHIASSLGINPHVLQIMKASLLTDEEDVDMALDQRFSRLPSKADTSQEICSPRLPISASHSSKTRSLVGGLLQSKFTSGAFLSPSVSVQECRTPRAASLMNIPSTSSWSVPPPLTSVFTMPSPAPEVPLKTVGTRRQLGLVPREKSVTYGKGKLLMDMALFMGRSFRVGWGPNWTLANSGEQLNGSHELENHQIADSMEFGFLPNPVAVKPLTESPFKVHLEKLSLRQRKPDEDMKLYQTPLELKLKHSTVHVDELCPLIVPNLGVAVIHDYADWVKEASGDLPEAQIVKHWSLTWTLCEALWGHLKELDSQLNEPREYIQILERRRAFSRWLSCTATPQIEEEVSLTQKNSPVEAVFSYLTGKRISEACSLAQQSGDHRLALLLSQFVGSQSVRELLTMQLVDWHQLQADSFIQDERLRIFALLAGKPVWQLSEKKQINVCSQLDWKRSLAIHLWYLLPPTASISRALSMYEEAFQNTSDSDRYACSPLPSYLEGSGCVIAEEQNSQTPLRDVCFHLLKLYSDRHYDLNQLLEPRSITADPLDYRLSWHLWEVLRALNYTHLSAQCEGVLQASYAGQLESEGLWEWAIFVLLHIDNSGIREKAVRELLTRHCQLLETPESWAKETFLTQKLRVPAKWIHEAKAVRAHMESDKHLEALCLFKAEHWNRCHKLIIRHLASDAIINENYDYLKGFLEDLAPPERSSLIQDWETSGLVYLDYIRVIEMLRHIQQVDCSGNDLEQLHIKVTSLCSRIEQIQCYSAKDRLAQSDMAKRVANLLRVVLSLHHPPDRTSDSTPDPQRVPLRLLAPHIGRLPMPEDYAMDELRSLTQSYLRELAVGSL
Chain of UniProt Q9NVE7 (Q9NVE7 whole entry, looked up): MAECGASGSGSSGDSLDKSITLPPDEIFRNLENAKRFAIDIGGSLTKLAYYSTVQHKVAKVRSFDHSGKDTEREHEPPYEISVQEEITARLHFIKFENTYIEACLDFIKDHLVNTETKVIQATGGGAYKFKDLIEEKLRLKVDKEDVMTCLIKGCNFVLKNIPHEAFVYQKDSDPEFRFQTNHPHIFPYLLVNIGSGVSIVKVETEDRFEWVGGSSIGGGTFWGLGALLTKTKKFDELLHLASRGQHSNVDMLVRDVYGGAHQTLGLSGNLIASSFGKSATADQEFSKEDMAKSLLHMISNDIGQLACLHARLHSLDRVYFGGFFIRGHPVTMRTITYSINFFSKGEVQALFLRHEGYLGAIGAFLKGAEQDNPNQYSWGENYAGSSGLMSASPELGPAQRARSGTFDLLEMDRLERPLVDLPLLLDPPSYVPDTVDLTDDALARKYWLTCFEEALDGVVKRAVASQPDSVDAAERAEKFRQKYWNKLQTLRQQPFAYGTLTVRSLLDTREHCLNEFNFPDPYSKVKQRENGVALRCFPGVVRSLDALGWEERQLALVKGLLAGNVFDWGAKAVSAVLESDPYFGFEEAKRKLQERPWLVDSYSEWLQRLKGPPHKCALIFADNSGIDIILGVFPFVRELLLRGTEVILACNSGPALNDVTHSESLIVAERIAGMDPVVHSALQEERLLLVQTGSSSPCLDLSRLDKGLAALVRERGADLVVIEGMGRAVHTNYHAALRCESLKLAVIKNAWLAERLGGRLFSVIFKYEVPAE
Chain of UniProt P03928 (P03928 whole entry, looked up): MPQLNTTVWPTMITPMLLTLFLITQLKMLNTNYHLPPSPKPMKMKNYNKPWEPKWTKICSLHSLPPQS

| Target | log2 fold change (erlotinib) | log2 fold change [1] | log2 fold change [2] | log2 fold change [3] | log2 fold change [4] | log2 fold change [5] | log2 fold change [6] | log2 fold change [7] | log2 fold change [8] | log2 fold change (IRAK-1-4 Inhibitor I) |
| --- | --- | --- | --- | --- | --- | --- | --- | --- | --- | --- |
| NF1 (UniProt P21359) | 0.072 | -0.031 | -0.02 | -0.056 | -0.008 | -0.003 | -0.089 | 0.017 | 0 | 0.023 |
| MSH2 (UniProt P43246) | 0.003 | 0.018 | -0.028 | 0.028 | 0.013 | 0.017 | -0.019 | -0.01 | 0.012 | -0.009 |
| OSBPL6 isoform 5 (UniProt Q9BZF3) | 0.182 | 0.398 (active) | 0.09 | -0.006 | -0.012 | 0.257 | 0.107 | -0.029 | -0.015 | -0.08 |
| ORC5 (UniProt O43913) | 0.014 | 0.021 | -0.017 | 0.003 | 0.045 | 0.029 | -0.016 | -0.085 | -0.061 | -0.068 |
| NUP205 (UniProt Q92621) | 0.03 | -0.022 | -0.018 | 0.049 | -0.008 | -0.013 | -0.06 | -0.009 | 0.035 | 0.005 |
| ORC3 isoform 2 (UniProt Q9UBD5) | -0.006 | -0.048 | -0.046 | 0.004 | 0.053 | -0.011 | -0.045 | -0.015 | -0.007 | -0.008 |
| NOSIP (UniProt Q9Y314) | 0.012 | -0.001 | 0.023 | 0.022 | 0.011 | 0.025 | -0.019 | 0.003 | 0.022 | 0.01 |
| NADK2 (UniProt Q4G0N4) | 0.005 | -0.024 | 0.011 | 0.104 | -0.026 | -0.003 | -0.017 | -0.019 | 0.031 | 0.025 |
| MYO1C (UniProt O00159) | -0.002 | -0.005 | 0.003 | 0.017 | 0.006 | 0.047 | -0.003 | -0.021 | -0.032 | -0.055 |
| PANK1 (UniProt Q8TE04) | -0.003 | -0.048 | 0.033 | 0.026 | 0.098 | 0.015 | -0.069 | -0.036 | 0.054 | -0.061 |
| MVB12A (UniProt Q96EY5) | 0.027 | -0.049 | 0.022 | -0.001 | -0.024 | -0.001 | -0.046 | -0.089 | -0.003 | -0.001 |
| N4BP2 (UniProt Q86UW6) | 0.04 | -0.029 | -0.09 | 0.069 | -0.015 | 0.001 | 0.106 | -0.021 | -0.068 | -0.022 |
| NTMT1 (UniProt Q9BV86) | 0.002 | 0.031 | 0.02 | 0.055 | -0.001 | -0.002 | 0.014 | 0.021 | 0.042 | -0.033 |
| MRPS18A isoform 2 (UniProt Q9NVS2) | 0.024 | -0.038 | 0.038 | 0.112 | -0.035 | -0.053 | -0.013 | 0.009 | 0.004 | 0.015 |
| MT-CYB (UniProt P00156) | 0.076 | 0.141 | 0.027 | 0.024 | 0.015 | -0.229 | 0.126 | -0.105 | 0.025 | 0.028 |
| MT-ATP8 (UniProt P03928) | 0.069 | 0.006 | -0.006 | -0.041 | 0.103 | -0.103 | -0.062 | 0.116 | 0.068 | 0.033 |
| NUP188 (UniProt Q5SRE5) | 0.066 | 0.011 | -0.01 | 0.004 | -0.007 | -0.03 | -0.034 | 0.027 | -0.003 | 0.023 |
| NUCB2 (UniProt P80303) | -0.003 | 0.018 | 0.014 | -0.018 | 0.011 | -0.015 | -0.017 | 0.003 | 0.003 | 0.007 |
| NUP98 (UniProt P52948) | -0.018 | 0.017 | 0.023 | -0.026 | 0.005 | -0.079 | -0.004 | 0.015 | 0.021 | 0.002 |
| MSI2 (UniProt Q96DH6) | -0.04 | -0.277 | 0.035 | -0.047 | 0.084 | -0.034 | -0.011 | 0.03 | 0.027 | 0.057 |
| NIFK (UniProt Q9BYG3) | 0 | -0.05 | -0.01 | -0.009 | 0.032 | 0.038 | 0.01 | -0.02 | -0.005 | -0.042 |
| NOC2L (UniProt Q9Y3T9) | -0.036 | -0.013 | -0.018 | -0.029 | 0.027 | 0.031 | 0.077 | -0.009 | -0.004 | -0.046 |
| MTA2 (UniProt O94776) | -0.025 | -0.017 | 0.019 | 0.013 | -0.012 | -0.015 | -0.023 | -0.007 | 0.021 | -0.005 |
| NEDD8 (UniProt Q15843) | 0.018 | -0.019 | 0 | 0.031 | -0.047 | 0.011 | -0.053 | 0.026 | 0.07 | 0 |
| PANK4 (UniProt Q9NVE7) | 0.013 | -0.012 | 0.003 | 0.051 | 0.033 | 0.003 | -0.052 | -0.002 | 0.018 | 0.018 |
| NAA30 (UniProt Q147X3) | 0.015 | -0.027 | 0.061 | 0.026 | -0.007 | -0.046 | -0.038 | -0.088 | -0.031 | 0.085 |
| OGT (UniProt O15294) | 0.021 | 0.053 | 0.01 | -0.008 | 0.008 | 0.024 | -0.021 | -0.006 | 0.02 | -0.017 |
| PAFAH1B3 (UniProt Q15102) | 0.037 | 0.032 | -0.017 | -0.017 | 0.022 | -0.009 | 0.005 | 0.025 | 0.027 | 0.005 |
| NDC1 (UniProt Q9BTX1) | -0.002 | 0.015 | 0.026 | 0.047 | 0.031 | -0.005 | -0.077 | 0.013 | 0.024 | 0.026 |
| OSGEP (UniProt Q9NPF4) | 0.012 | -0.002 | 0.041 | -0.148 | -0.236 (active) | 0.008 | -0.058 | 0.009 | -0.028 | -0.022 |
